D2 ag-1 = agonists of human D2 dopamine receptor; 340,000 tested, 0.53% active; AID 485358; HEK293 T-REx D2 cells, calcium flux agonist mode; activation, % at 2 µM;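 active = activation over 3 SD above normal in the single-dose calcium agonist read, cut at about 30% in these data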; note: 0% is about no effect
Target sequence (P14416 whole entry, looked up): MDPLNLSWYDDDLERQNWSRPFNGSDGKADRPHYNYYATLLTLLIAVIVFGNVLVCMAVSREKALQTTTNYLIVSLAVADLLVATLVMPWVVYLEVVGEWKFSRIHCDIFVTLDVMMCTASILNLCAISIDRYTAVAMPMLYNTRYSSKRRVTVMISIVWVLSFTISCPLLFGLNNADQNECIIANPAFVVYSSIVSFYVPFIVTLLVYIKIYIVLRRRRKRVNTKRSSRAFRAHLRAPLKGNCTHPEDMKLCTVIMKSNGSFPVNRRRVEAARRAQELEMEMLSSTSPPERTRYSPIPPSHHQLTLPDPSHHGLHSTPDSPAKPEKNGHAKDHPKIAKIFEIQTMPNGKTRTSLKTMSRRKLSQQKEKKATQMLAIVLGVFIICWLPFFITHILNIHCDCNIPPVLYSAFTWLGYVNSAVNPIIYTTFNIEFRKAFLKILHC
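Tetracycline-induced HEK293 Trex cells with D2 receptor force-coupled to calcium signaling, plated overnight at 30 C and loaded with no-wash calcium dye. Calcium flux read kinetically for 180 s after compound addition; responses flag agonists.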
D2 ag-2 = agonists of human D2 dopamine receptor (beta-arrestin); P14416; DiscoveRx PathHunter D2 beta-arrestin, luminescence, 90 min; 100% = 57 uM dopamine signal; activation, % (concentration not given with the values); 360,000 tested, 0.084% active; AID 624465; in the data active = activation above about 40%; inconclusive = between about 15% and that limit
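DiscoveRx PathHunter D2 beta-arrestin cells (2,100/well) attached overnight, then compound-stimulated 90 min at 37 C in HBSS/10 mM HEPES/0.1% Tween-20 buffer; beta-galactosidase complementation read by luminescence after 1 h at ambient temperature. Dopamine 57 uM final (EC100) as control.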
D2 antagonist = antagonists of human D2 dopamine receptor; inhibition, % at 10 µM; HEK293 TREx D2 cells, calcium flux, dopamine EC80; 340,000 tested, 2% active; in the data active = inhibition above about 30%; inactive = below that, where a call was filed; note: 0% is about no effect
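Calcium mobilization kinetics were recorded at 1 s intervals in tetracycline-induced HEK293 T-REx D2 cells, first for 180 s after compound addition and then 180 s after EC80 dopamine.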
D2 PAM-1 = D2 dopamine receptor (human) potentiation; P14416; HEK293 T-REx D2, calcium flux, EC20 dopamine potentiation; potentiation, % at 10 µM; 340,000 tested, 0.34% active; AID 485347;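 active = potentiation over 3 SD above the plate norm, cut at about 30% in these data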; note: 0% is about no effect
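Tetracycline-induced HEK293 T-REx cells force-coupled to calcium signalling expressed D2; compounds were pin-added after a 10 s baseline, read kinetically 180 s, then an EC20 dopamine challenge followed with a further 180 s calcium read.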
D2 PAM-2 = potentiates the human D2 dopamine receptor allosterically | DiscoveRx D2 beta-arrestin cells, luminescence, 90 min; 100% = 57 uM dopamine signal | 360,000 tested, 0.23% active | potentiation, % (no concentration beside the values) | AID 624464 | P14416; in the data active = potentiation above about 50%; inconclusive = mostly about 30% to 49%
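PathHunter D2 cells, attached overnight at 37 deg C, received compound in DMSO plus dopamine at EC20 (50 nM final) for 90 min at 37 deg C. Beta-arrestin recruitment was read as luminescence after 1 h with detection reagent at ambient temperature.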
* = called active by the depositor; ! = not active in a repeat. Most compounds without a hit are left out; they make up all but 2.4% or so of the library.

For COc1cccc(/C=N/Nc2ccc(C(=O)O)cc2)c1O the results were D2 ag-1 -0.4, D2 ag-2 -0.8, D2 antagonist 0.9, D2 PAM-1 0.1 and D2 PAM-2 78.6*.
For COc1ccc(/C=N/NC(=O)CNC(=O)/C=C/c2ccccc2OC)cc1 the results were D2 ag-1 -0.2, D2 ag-2 -3.8, D2 antagonist -5.6, D2 PAM-1 -29.8 and D2 PAM-2 -9.1.
Cc1ccc(-c2noc(CCC(=O)NCc3ccco3)n2)cc1 was read as D2 ag-1 -0.4, D2 ag-2 -0.4, D2 antagonist 60.3*, D2 PAM-1 6.3 and D2 PAM-2 -0.9.
C[C@@H]1CN([C@H](C)CO)C(=O)CCCn2cc(nn2)CO[C@H]1CN(C)C(=O)Nc1ccccc1C(F)(F)F was read as D2 ag-2 -3.6 and D2 PAM-2 2.9.
Screening COc1ccccc1-c1cc(C(=O)N/N=C/c2ccoc2)c2ccccc2n1 returned D2 ag-1 -0.7, D2 ag-2 -2.6, D2 antagonist 79.1*, D2 PAM-1 -20.7 and D2 PAM-2 -15.5.
CCOC(=O)C1=C(O)C(=O)N(c2ccccc2)C1c1cccc([N+](=O)[O-])c1 (stereo not drawn) was read as D2 ag-1 0.2, D2 ag-2 -0.1, D2 antagonist 33.0*, D2 PAM-1 -3.3 and D2 PAM-2 -13.5.
For O=C(Cc1ccccc1)Nc1cc([N+](=O)[O-])ccc1N1CCOCC1 the results were D2 ag-1 -0.3, D2 ag-2 -4.2, D2 antagonist 28.6, D2 PAM-1 -7.7 and D2 PAM-2 -3.1.
For COc1ccc(N(CC(=O)Nc2ccc3c(c2)OCO3)S(=O)(=O)c2ccccc2)cc1OC the results were D2 ag-1 -0.8, D2 ag-2 0.9, D2 antagonist 8.0, D2 PAM-1 -0.1 and D2 PAM-2 4.0.
`NC(=O)C1CCN(C(=O)NC2CC(=O)N(c3ccc4c(c3)OCCO4)C2)CC1` (stereo not drawn) gave D2 ag-1 0.0, D2 ag-2 -8.8, D2 antagonist 45.6*, D2 PAM-1 -8.4 and D2 PAM-2 -31.0.
Screening O=c1oc2ccccc2c(N2CCN(c3ccccc3F)CC2)c1CN1CCCC1 returned D2 ag-1 1.0 and D2 PAM-1 -5.1.
For Cc1ccc(CN2CCSc3ccc(C(=O)NC4CCN(Cc5ccccc5)CC4)cc32)cc1 the results were D2 ag-1 0.0, D2 ag-2 -4.6, D2 antagonist 73.9* and D2 PAM-2 -13.1.
Screening CC(=O)Nc1ccc(NC(=O)CN2CCN(c3cccc(C(F)(F)F)c3)CC2)cc1 returned D2 ag-1 6.9, D2 ag-2 1.2, D2 antagonist 2.1, D2 PAM-1 -14.9 and D2 PAM-2 -38.6.
Screening O=C1OC(N2CCN(C(=O)C3CCCO3)CC2)c2ccccc21 (stereo not drawn) returned D2 ag-1 0.3, D2 ag-2 2.8, D2 antagonist -11.2, D2 PAM-1 -5.4 and D2 PAM-2 55.0*.
Screening Cc1ccccc1CSc1nc2cccnc2n1Cc1ccc(C(=O)NCCc2cccs2)cc1 returned D2 ag-1 0.9 and D2 PAM-1 4.7.
Screening Cc1cc(C)nc(Sc2c(C)n[nH]c2C)n1 returned D2 ag-1 0.8, D2 ag-2 1.2, D2 antagonist 31.6*, D2 PAM-1 -3.1 and D2 PAM-2 -9.4.
For CC(Sc1nnc(-c2ccccc2F)n1C1CC1)C(=O)NC(N)=O (stereo not drawn) the results were D2 ag-1 0.4, D2 ag-2 -3.4, D2 antagonist 45.3*, D2 PAM-1 -3.1 and D2 PAM-2 -12.1.
Cc1c(-n2cc(C(=O)c3cc(F)ccc3O)cc(C#N)c2=O)c(=O)n(-c2ccccc2)n1C was read as D2 ag-1 1.1, D2 ag-2 -3.5, D2 antagonist 8.1 and D2 PAM-2 0.9.
Screening O=c1cc[nH]c2c1ccc1cccnc12 returned D2 ag-1 0.1, D2 ag-2 -1.8, D2 antagonist 2.4, D2 PAM-1 -4.6 and D2 PAM-2 -15.1.
Screening Cc1ccc(OCC(=O)Nc2ccc3c(c2)nc(CCN2CCN(c4ccccn4)CC2)n3C)cc1 returned D2 ag-2 1.8 and D2 PAM-2 -24.7.
`CCc1ccc2oc(=O)cc(CN3CCN(Cc4ccccc4)CC3)c2c1` gave D2 ag-1 -0.1, D2 ag-2 -4.1, D2 antagonist 38.6*, D2 PAM-1 -20.9 and D2 PAM-2 -25.4.

Screens (PubChem)
